# SKKanGAS inh: blocks kanamycin growth of S. pyogenes SKKanGAS strain. BacTiter-Glo, 6 h. inhibition, % at 7.5 µM. actives 1.3% (n = 300,000). AID 1662;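 active = mean replicate score, as percent of positive control median, at least 50; inconclusive = mean below 50 but one replicate at or above 50; inactive = mean and every replicate below 50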;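 note: strain carries kanamycin resistance gene driven by streptokinase promoter and grows in 40 µg/ml kanamycin; loss of luminescence reflects streptokinase promoter inhibition or plain growth inhibition; 0% = median of DMSO wells and 100% = positive control at its reference dose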
# CSC inhib: cancer stem cell inhibition | cancer stem cell-like cells viability, luminescence | inhibition, % at 7.5 µM | actives 1.1% (n = 300,000); in the data active = inhibition above about 75%; inconclusive = no clear call, values can overlap the other calls; tested in HMLE shEcad cells
# Beta apoptosis: beta cell apoptosis inhibition | protection from apoptosis, % (no concentration beside the values) | actives 0.8% (n = 300,000) | AID 435005 | INS-1E cytokine-induced death, ATP luminescence, 48 h; percent of positive-control rescue, neutral wells zero;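 active = Every replicate reaches about 75%, or at least half do and their mean reaches it too, limit read from the data; inconclusive = At least half of replicates reach the limit but their mean does not; inactive = Under half of replicates reach the limit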;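 note: 0% = cytokine-treated negative control wells and 100% = positive control rescue; higher means more ATP so stronger rescue from cytokine killing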
# NR3A LBD binder: modulators (binders) of human NR3A ligand-binding domain. NR3A LBD differential scanning fluorimetry, Tm shift; 0% = protein alone, 100% = glycine-bound protein. Tm shift relative to glycine control, % at 25 µM. actives 2.5% (n = 340,000);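 active = melting temperature shift of at least 10% of the positive control shift, at one fixed dose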
# Mdm2-MdmX inh: human Mdm2/MdmX binding inhibition; inhibition, % at 8 µM; SaOS-2 split-luciferase Mdm2/MdmX complementation, luminescence; O15151+Q00987; actives 3% (n = 330,000);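 active = inhibition of at least 50% at 8 µM in the primary screen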
# Target sequence (O15151 whole entry, looked up): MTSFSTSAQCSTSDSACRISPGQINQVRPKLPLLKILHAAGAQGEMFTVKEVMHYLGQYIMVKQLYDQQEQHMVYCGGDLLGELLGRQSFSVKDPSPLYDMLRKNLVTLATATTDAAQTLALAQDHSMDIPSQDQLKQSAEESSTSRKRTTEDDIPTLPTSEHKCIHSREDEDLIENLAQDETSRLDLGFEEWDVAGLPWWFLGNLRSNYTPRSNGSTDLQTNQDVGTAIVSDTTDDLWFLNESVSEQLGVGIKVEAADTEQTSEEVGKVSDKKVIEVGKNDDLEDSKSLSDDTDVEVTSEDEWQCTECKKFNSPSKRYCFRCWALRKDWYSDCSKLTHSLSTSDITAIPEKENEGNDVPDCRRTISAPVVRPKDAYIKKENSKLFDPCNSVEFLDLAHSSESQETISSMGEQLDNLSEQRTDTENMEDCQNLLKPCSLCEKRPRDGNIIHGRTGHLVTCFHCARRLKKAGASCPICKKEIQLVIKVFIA
# Target sequence (Q00987 whole entry, looked up): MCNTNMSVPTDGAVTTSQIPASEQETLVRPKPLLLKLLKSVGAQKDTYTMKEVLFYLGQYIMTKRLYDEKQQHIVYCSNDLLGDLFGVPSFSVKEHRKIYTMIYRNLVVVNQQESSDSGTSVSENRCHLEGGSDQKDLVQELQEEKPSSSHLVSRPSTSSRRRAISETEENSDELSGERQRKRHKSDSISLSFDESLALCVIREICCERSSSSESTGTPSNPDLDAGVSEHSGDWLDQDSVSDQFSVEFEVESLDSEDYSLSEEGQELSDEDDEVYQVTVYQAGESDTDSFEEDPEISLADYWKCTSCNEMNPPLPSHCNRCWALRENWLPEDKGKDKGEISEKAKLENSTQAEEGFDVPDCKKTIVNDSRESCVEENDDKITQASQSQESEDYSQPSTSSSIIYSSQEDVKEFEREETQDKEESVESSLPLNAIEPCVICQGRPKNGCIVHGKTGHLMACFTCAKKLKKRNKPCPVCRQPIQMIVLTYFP
# MPTP block: blocks calcium-induced mitochondrial swelling; actives 1.4% (n = 360,000); AID 602449; isolated mouse mitochondria, Ca2+ swelling absorbance, 30 min; inhibition, % at 10 µM;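 active = inhibition of 50% or more, scaled per plate between neutral and stimulator controls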;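 note: 0% = DMSO wells given calcium and 100% = 1 mM EGTA wells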
# Mdm2-MdmX conf: human Mdm2/MdmX binding inhibition, confirmed | shares compounds with Mdm2-MdmX inh | luminescent assay | inhibition, % at 8 µM | actives 55% (n = 10,000) | AID 489028; in the data active = inhibition above about 40%
# Full FLuc ctr: inhibits full-length luciferase, flagging false Mdm2/MdmX hits; shares compounds with Mdm2-MdmX inh; SaOS-2 full-length luciferase counterscreen, luminescence; inhibition, % at 8 µM; actives 77% (n = 6,200); AID 504607;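 active = mean inhibition at 8 µM reaching about 37%, which flags the compound as non-specific, limit read from the data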;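 note: p53-null SaOS-2 cells with luciferase driven by a doxycycline-inducible promoter; compound on cells about two nights before reading with doxycycline added after day one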
# * hit, by the source's call; ? = inconclusive; · = no result shown. Only some compounds are listed: those with a hit (about 6.9% of all), similar ones and a draw of the others.
SMILES,SKKanGAS inh,CSC inhib,Beta apoptosis,NR3A LBD binder,Mdm2-MdmX inh,MPTP block,Mdm2-MdmX conf,Full FLuc ctr
CCCOc1ccccc1C1CC(=O)NC2=C1C(=O)CCC2 (stereo not given),1.5,52.3,4.8,-3.2,58.3*,-2.0,56.0*,48.3*
CCc1ccc(-c2nc(CN3CCC(C(=O)N4CCN(c5ccccc5)CC4)CC3)c(C)o2)cc1,-9.5,12.8,11.8,0.3,53.5*,3.4,40.2*,85.7*
O=C(O)c1ccc(-c2nc(-c3ccccc3)cs2)cc1,7.2,7.3,-2.6,3.0,-6.1,1.5,·,·
CN(C)c1ccc(C(C(=O)NC2CCCCC2)N(Cc2ccco2)C(=O)c2snc(C(N)=O)c2N)cc1 (stereo not given),4.2,10.3,2.6,0.3,51.1*,-2.0,37.5,92.5*
COc1cc(C2c3c(n[nH]c3C)C(=O)N2c2ccc(C)cc2)ccc1O (stereo not given),8.3,-5.7,4.4,0.4,68.6*,4.3,72.5*,50.8*
CCC(=O)NC(c1cccs1)c1cc(Cl)c2ccccc2c1O (stereo not given),·,7.7,-13.8,-9.9,12.4,4.6,·,·
CCOc1ccccc1C1CC(=O)Nc2cc(C)c(C)cc21 (stereo not given),-3.5,32.1,8.1,-0.3,57.3*,0.2,58.6*,54.0*
Cc1ccc(N(Cc2ccco2)C(=O)c2ccc(N3CCCCC3)c([N+](=O)[O-])c2)cc1,0.7,64.4,28.8,0.3,53.9*,4.1,29.4,·
CC(=O)Nc1ccc(NC(=O)CCc2c(C)noc2C)cc1,·,·,·,5.6,15.8,-2.0,·,·
COc1ccc([N+](=O)[O-])cc1NS(=O)(=O)c1ccccc1,4.6,-2.7,-2.8,2.5,-27.4,0.4,·,·
CCCCCc1c(-c2ccccc2F)ncn1CCc1ccccc1OC,·,·,·,·,·,4.2,·,·
COC(=O)c1sc2nc(C)cc(C)c2c1N,5.1,-0.7,·,-2.7,14.3,0.0,·,·
COc1ccccc1C(=O)Nc1ccc2nc(SCC(=O)N(C)C)sc2c1,7.6,-6.5,-0.1,1.7,21.5,-0.6,·,·
O=S(Cc1ccc(Br)cc1)Cc1nnc(SCc2ccc(Cl)cc2)n1-c1ccccc1 (stereo not given),16.2,6.6,40.0,-9.7,50.5*,-1.6,39.5,69.9*
CCOC(=O)CSc1n[nH]c(=S)s1,-3.0,6.9,2.6,1.5,3.6,1.3,·,·
Cc1nc2c(sc3nc(N4CCOCC4)c4c(c32)CC(C)(C)OC4)c(-c2ccc(Cl)cc2)c1C(=O)O,28.0,40.3,8.3,0.8,64.5*,4.6,31.9,·
CC(=O)OCC(=O)C1=CCC2C3CCC4=CC(=O)C=CC4(C)C3(F)C(OC(C)=O)CC12C (stereo not given),-1.4,-9.2,-29.2,-3.4,78.5*,-3.0,49.2*,45.7*
CCCCCc1ccc(-c2nnc(N)s2)cc1,-0.9,-2.9,-3.5,0.3,-22.3,-1.4,·,·
CCCCn1c(SCC(=O)N2c3ccccc3Sc3ccccc32)nc2c1c(=O)n(C)c(=O)n2C,15.6,2.6,16.6,-0.2,59.1*,-8.9,20.2,·
O=C(CCl)Nc1cc2[nH]c(=O)[nH]c2cc1Br,-2.6,20.2,-2.0,-0.6,93.8*,-1.0,74.0*,60.1*
CC(C)(C)/C(O)=C(/C#N)c1nc2ccccc2[nH]1,8.7,-15.1,14.0,-1.3,-9.1,-1.2,·,·
O=C(C1=C[C@@H](c2ccccc2)C[C@@H](OCc2ccc(CO)cc2)O1)N1CCN(Cc2ccc3c(c2)OCO3)CC1,22.9,45.1,5.5,-0.2,51.9*,-1.0,47.8*,69.3*
Cc1cc(-c2ccc(C(C)C)c(S(=O)(=O)N3CCN(c4ccccn4)CC3)c2)on1,32.1,55.8,32.0,-0.8,62.6*,-0.8,61.5*,51.5*
O=C(Nc1ccccc1)NN(C(=O)CCl)c1ccccc1,-2.6,?,-41.2,-3.3,99.6*,-1.2,75.7*,58.4*
Cc1ccc(Oc2ccccc2NC(=O)C2=COCCO2)cc1,20.9,-3.6,-4.8,-0.3,-16.7,0.9,·,·
Cc1[nH]c2ccccc2c1C(O)CN1CCN(c2cccc(C(F)(F)F)c2)CC1 (stereo not given),-3.0,-6.1,-13.8,2.2,59.1*,8.5,28.9,·

# Source: PubChem BioAssay
